Bioassay records: PubChem, several laboratories
ERa coact pot: ER-alpha (human) coactivator binding potentiation. actives 1.3% (n = 86,000). coactivator binding (% of control), % at 25.6 µM. TR-FRET ERalpha-LBD/SRC-Cy5 coactivator binding, 2 h; 100 = basal binding, no effect; in the data active = activity above about 200%;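 note: binding measured in presence of low estradiol as agonist stimulus; 0% = peptide alone without receptor and 100% = receptor with peptide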
Target sequence (P03372 whole entry, looked up, the tested form may be a part): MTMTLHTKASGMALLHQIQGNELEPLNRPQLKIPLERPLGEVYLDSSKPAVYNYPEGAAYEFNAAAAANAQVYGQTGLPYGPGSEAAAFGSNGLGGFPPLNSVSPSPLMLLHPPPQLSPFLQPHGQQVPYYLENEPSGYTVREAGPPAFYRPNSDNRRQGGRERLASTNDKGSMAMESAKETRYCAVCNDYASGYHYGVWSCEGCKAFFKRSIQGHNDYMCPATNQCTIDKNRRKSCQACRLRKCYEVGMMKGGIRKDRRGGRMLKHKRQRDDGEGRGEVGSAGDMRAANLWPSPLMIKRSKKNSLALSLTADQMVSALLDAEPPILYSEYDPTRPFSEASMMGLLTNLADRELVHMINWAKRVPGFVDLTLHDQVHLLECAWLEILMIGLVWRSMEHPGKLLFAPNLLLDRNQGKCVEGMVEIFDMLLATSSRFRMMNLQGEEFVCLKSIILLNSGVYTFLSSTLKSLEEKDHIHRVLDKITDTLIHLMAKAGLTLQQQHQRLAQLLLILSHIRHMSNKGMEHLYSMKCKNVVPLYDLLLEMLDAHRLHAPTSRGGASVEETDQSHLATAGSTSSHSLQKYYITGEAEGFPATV
MRP resist rev: compounds reversing MRP-mediated drug resistance. H69AR cells + 2 uM doxorubicin, CellTiter-Glo, 72 h. AID 602. differential viability (reversal), % at 10 µM. actives 0.04% (n = 85,000);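 active = viability drop by adding the cancer drug above about 55%, with treated viability meeting a 40% cutoff, limit read from the data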;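 note: viability without doxorubicin minus viability with 2 µM doxorubicin for each compound; larger differential means the compound sensitizes cells more to doxorubicin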
ERb coact inh: blocks coactivator binding to human estrogen receptor beta. TR-FRET ER-beta LBD / SRC1-Cy5 peptide binding; receptor agonist-loaded with 1 µM estradiol. inhibition, % at 25.6 µM. actives 1.3% (n = 86,000). AID 633;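 active = compounds whose percent inhibition of the receptor-coactivator binding signal exceeds about 50% in the single-dose screen, limit read from the data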;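 note: 0% = receptor plus peptide wells without compound and 100% = peptide-only wells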
Smad3 FoxH1 inh: Smad3 (human) transcription factor binding inhibition; P84022; TR-FRET Smad3/Dy647-FoxH1 peptide binding, europium anti-His; inhibition, % at 25 µM; actives 0.29% (n = 88,000); AID 630;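 active = compounds that reduce the energy-transfer binding signal between the protein and its labelled peptide by more than half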;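 note: 0% = Smad3 plus labelled peptide maximal FRET and 100% = peptide-only background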
ERa SRC1 inh: blocks coactivator binding to human estrogen receptor alpha; P03372; TR-FRET ER-alpha LBD / SRC-1 peptide, estradiol-bound; inhibition, % at 25.6 µM; actives 1.7% (n = 86,000); in the data active = inhibition above about 50%;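 note: 0% = receptor plus peptide control and 100% = peptide only without receptor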
MRP-1 activ: activates MRP-1; AID 799; H69AR cells + doxorubicin, viability rescue, CellTiter-Glo; viability increase, % at 10 µM; actives 0.61% (n = 140,000);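 active = viability gain under doxorubicin at or above a set limit, the compound median plus 3 SD, cut at about 4.7% in these data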;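 note: MRP-1 overexpressing cells given doxorubicin 25 µM after compound pretreatment; 18-22 h compound pretreatment then 72 h with doxorubicin before readout; 0% = doxorubicin-only wells and 100% = vehicle-treated cells without doxorubicin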
Numbers without * were called inactive; nt = not tested or not shown; + = active, no number; ! = a repeat was not active; [ ] = remark or other dose. Shown are actives, neighbours in structure and some others; about 2.8% of the full set was active somewhere.

SMILES | ERa coact pot | MRP resist rev | ERb coact inh | Smad3 FoxH1 inh | ERa SRC1 inh | MRP-1 activ
CCOC(=O)N1CCC2(CC1)CC(=O)c1c(ccc3oc(C(=O)O)c(C)c13)O2 | 118.9 | -5.2 | -3.1 | 1.6 | 5.0 | 0.1
O=C(CCCN1C(=O)c2ccccc2C1=O)Nc1c(C(=O)C2CC2)oc2ccccc12 | 111.2 | -5.8 | -2.0 | -7.6 | 2.0 | -1.7
c1ccc([C@H](c2cccc3c2ccc2ccccc23)[C@H](c2ccccc2)c2cccc3c2ccc2ccccc23)cc1 | nt | nt | nt | -0.4 | nt | nt
O=C(CSc1nc2ccccc2o1)NCCOc1ccccc1 | 116.7 | -0.3 | -14.5 | 8.5 | -3.7 | -2.0
Nc1c(C(=O)Nc2ccccc2)sc2nc3c(c(-c4ccco4)c12)CCC3 | 77.9 | -8.8 | 35.7 | 3.2 | 28.2 | -0.9
COc1ccc(C(=O)c2ccc(OC)c3cccc(O)c23)cc1OC | 91.0 | -9.8 | 9.1 | -7.7 | 4.9 | -3.9
O=C(Nc1nc(-c2cccs2)c(-c2cccs2)s1)C1(c2ccccc2)CC1 | nt | nt | nt | nt | nt | 5.2*
C=CCN(CC=C)C(=O)Nc1ccc2nc(C)sc2c1 | nt | nt | nt | nt | nt | 1.6
CCc1cc(=O)oc2cc(OCC(=O)N3CCc4ccccc43)ccc12 | 200.3*[fluorescence artefact?] | -7.2 | 4.4 | -8.2 | 10.3 | nt
CN(c1ccccc1)S(=O)(=O)c1cccc(C(=O)OCC(=O)NCc2ccc3c(c2)OCO3)c1 | nt | nt | nt | nt | nt | 2.2
CCN1CCc2nc(NC(=O)CC(c3ccccc3)c3ccccc3)sc2C1 | 281.6*[fluorescence artefact?] | 2.1 | 11.1 | -13.5 | 37.5 | -2.9
CCCCC(CCC(=O)NNC(=O)Cc1ccccc1)C(=O)O (stereo not given) | nt | nt | nt | nt | nt | -2.6
Cc1ccc(S(=O)(=O)NCC(=O)OCC(=O)Nc2ncc(Cl)cc2Cl)cc1 | 68.5 | 7.8 | 42.4 | -0.5 | 56.6*[fluorescence artefact?] | -3.2
CC(C)CC(OC(=O)c1cccs1)C(=O)NCc1ccco1 (stereo not given) | 167.7 | -1.6 | 58.4* | -4.9 | 21.0 | -1.4
O=C(O)C1C(C(=O)O)C(C(=O)O)C1C(=O)O (stereo not given) | nt | nt | nt | -16.9 | nt | nt
O=C(c1ccc(COc2ccc(Br)cc2)o1)N1N=C(C(F)F)CC1(O)C(F)F (stereo not given) | nt | nt | nt | nt | nt | 5.5*
COC(=O)CC[C@@H](C)[C@H]1CC[C@H]2[C@@H]3CC[C@H]4C[C@@H]5CC[C@@]4(C)[C@]3(O5)[C@H](Br)[C@@H](Br)[C@]12C | nt | nt | nt | -9.7 | nt | nt
CC(NC(=O)Cn1c(=O)oc2cc(S(=O)(=O)N3CCCC3)ccc21)c1ccccc1 (stereo not given) | 103.8 | -1.1 | 4.6 | -11.2 | 5.7 | -0.7
O=C(O)c1cc(N=Nc2ccc([N+](=O)[O-])cc2)ccc1O | nt | nt | nt | 8.4 | nt | nt
CCCCCCc1nc2c(=O)[nH]c3ccccc3c2o1 | 248.9*[fluorescence artefact?] | 6.0 | 8.1 | 15.4 | 8.5 | -3.4
O=S(=O)(CCc1nc2ccccc2o1)c1ccc2ccccc2c1 | 109.2 | 3.4 | -1.8 | 10.2 | 9.8 | 0.0
Cn1c2ccccc2c(=O)c2c(=O)n(C3CCCCC3)c(-c3cccs3)nc21 | 436.3*[fluorescence artefact?] | -10.4 | 4.4 | 16.3 | 30.1 | -1.9
N[C@@]1(C(=O)O)CCC[C@@H]1C(=O)O | nt | nt | nt | 7.2 | nt | nt
Cc1ccc(NC(=O)NC(=O)CN2C(=O)NC3(CCCCCCC3)C2=O)c(C)c1 | 114.6 | -10.3 | -8.7 | 1.5 | -5.0 | -1.1
CCOc1ccccc1Nc1ccc(N)cc1S(=O)(=O)O | nt | nt | nt | 13.2 | nt | nt
SMILES | ERa coact pot | MRP resist rev | ERb coact inh | Smad3 FoxH1 inh | ERa SRC1 inh | MRP-1 activ
NC(N)=NC[C@@H]1CCCCCCN1 | nt | nt | nt | -10.7 | nt | nt
O=c1[nH]c(=O)n(Cc2ccco2)c2c1C(C(F)(F)F)(C(F)(F)F)N=C(CCc1ccccc1)N2 | 81.2 | -7.2 | 24.6 | 4.0 | 59.5*[fluorescence artefact?] | -5.1
CCN1CCN(Cc2ccc(NC(=O)Nc3ccccc3Cl)cc2)CC1 | 260.8* | 7.1 | 10.8 | -6.6 | -5.0 | -2.5
Nc1ncnc2c1ncn2[C@H]1O[C@@H](C(=O)OCCO)[C@H](O)[C@H]1O | nt | nt | nt | 16.7 | nt | nt
Cn1c(=O)c2c(ncn2CN2CCN(Cn3cnc4c3c(=O)n(C)c(=O)n4C)CC2)n(C)c1=O | nt | nt | nt | 97.6* | nt | nt
CN(C)CCSCCO | nt | nt | nt | 0.6 | nt | nt
Cn1c(SCc2cc(=O)n3cc(Br)ccc3n2)nnc1C1COc2ccccc2O1 (stereo not given) | 65.3 | 7.7 | 49.3 | -3.4 | 68.2* | -0.6
COc1ccc(NC(=O)CSc2nc3c(c(=O)n2-c2ccccc2OC)SCC3)cc1 | 117.9 | 24.2 | -3.3 | -1.8 | -2.6 | -1.1
COc1ccc2nc(SCC(=O)Nc3ccc(S(=O)(=O)N4CCCC4)cc3)c(C#N)cc2c1 | 508.7*[fluorescence artefact?] | -17.2 | 40.1 | 10.9 | 19.2 | -4.0
CCOC(=O)C1=C(C)OC(N)=C(C#N)C1c1cc2cc(C)ccc2nc1N1CCCCC1 (stereo not given) | 318.1*[fluorescence artefact?] | -17.6 | 31.5 | 7.0 | 13.9 | -2.1
COC(=O)C(NC(=O)CCc1c(C)nc2ncnn2c1C)C(C)C (stereo not given) | 84.8 | 4.7 | 66.3*[fluorescence artefact?] | 3.5 | -7.9 | 0.7
CCN1C(=O)/C(=C2/C=Cc3ccccc3N2C)OC1=S | 95.7 | 11.5 | 62.5*[fluorescence artefact?] | 7.8 | 65.8*[fluorescence artefact?] | -3.0
CCN1CCc2nc(NC(=O)Cc3ccc4c(c3)OCCO4)sc2C1 | 59.6 | -0.4 | 19.1 | 7.5 | 53.5* | 0.5
Cc1ccc(Sc2c(C)nn(C(=O)c3cccc(S(=O)(=O)N4CCOCC4)c3)c2C)cc1 | 236.7*[fluorescence artefact?] | -0.7 | 13.7 | 3.6 | 17.7 | -1.6
O=c1[nH]c(Nc2ccccc2)cc2ccccc12 | 92.3 | -3.5 | 9.8 | 57.8* | 19.3 | -1.3
O=C(O/N=C/C1=C(Cl)c2ccccc2CC1)c1ccc(F)cc1 | 104.8 | 17.1 | -6.6 | 6.9 | -1.3 | 2.4
CC[C@H]1CC[C@H]2[C@H]3CC=C4C[C@H](OC(C)=O)[C@@H](N)C[C@@]4(C)[C@@H]3CC[C@]12C | nt | nt | nt | -3.6 | nt | nt
CCC1=NN=C(c2ccc(F)cc2)C(c2c[nH]c3ccccc23)N1O (stereo not given) | 685.7*[fluorescence artefact?] | 8.0 | -8.7 | 1.0 | 2.0 | -6.2
CC1(C)Cc2ccccc2-c2nnnn21 | 101.1 | -1.9 | 96.5*[fluorescence artefact?] | -5.9 | 5.8 | -1.2
CCOC(=O)c1cc2sc(C)cc2n1CC(=O)NCc1ccc(F)cc1 | 238.5*[fluorescence artefact?] | -20.6 | 33.9 | 22.9 | 5.4 | -3.6
O=c1[nH]ncn2cccc12 | nt | nt | nt | nt | nt | -0.6
Cc1cc(N/N=C/c2ccc(O)cc2O)nc(-n2nc(C)cc2C)n1 | nt | nt | nt | nt | nt | 5.3*
N#Cc1ccccc1Cn1c(=O)n(Cc2ccc(C(=O)NCc3ccco3)cc2)c(=O)c2ccccc21 | 172.5 | -9.3 | 48.2 | -7.7 | 82.1*[fluorescence artefact?] | -4.2
O=C1c2ccccc2C(=O)C1c1nccc2ccccc12 | nt | nt | nt | nt | nt | -2.0
CCOC(=O)C(C(=O)Nc1nccs1)C1CCCCC1 (stereo not given) | 129.7 | 13.8 | -6.6 | 1.3 | 3.5 | 4.7*
COc1ccc(-n2nnnc2SCC(=O)c2cccc(OC)c2)cc1 | 130.5 | -4.1 | 2.1 | 4.9 | 0.7 | -3.1
CC(=O)NC1=NN(c2ccccc2)C(=O)C1 | nt | nt | nt | nt | nt | -1.9
CCN(CC)c1ccc(NC(=O)CC2Oc3ccccc3NC2=O)c(C)c1 (stereo not given) | 104.3 | -25.6 | -5.7 | 5.7 | 0.1 | -1.5
CCOc1cc(N2CCOCC2)c(OCC)cc1NC1=NCCCCC1 | 69.3 | -5.7 | 69.8*[fluorescence artefact?] | -1.6 | 44.2 | -1.4
Nc1ncnc2c1ncn2[C@H]1O[C@@H](C(=O)O)[C@H](O)[C@H]1O | nt | nt | nt | -0.2 | nt | nt
